Data taken from PubChem BioAssay (EPA / NIEHS).
Results filed as inconclusive are left out. The source made the active and inactive calls. The calls were made as follows: active = hit-call score of the fitted dose curve at least 0.9, where 1 is the maximum; inconclusive = response in the unintended direction; inactive = score below 0.9.

Tests used:
[1] = biological target: Adenosine receptor A1 (Bos taurus) (UniProt P28190); assay: NVS_GPCR_bAdoR_NonSelective: NovaScreen (NVS) G Protein-Coupled Receptor Assay for bovine Adenosine Receptor (AdoR), Non-selective Binding (AID 2283244)
Adenosine receptor A1 (Bos taurus), sequence (P28190 whole entry, looked up): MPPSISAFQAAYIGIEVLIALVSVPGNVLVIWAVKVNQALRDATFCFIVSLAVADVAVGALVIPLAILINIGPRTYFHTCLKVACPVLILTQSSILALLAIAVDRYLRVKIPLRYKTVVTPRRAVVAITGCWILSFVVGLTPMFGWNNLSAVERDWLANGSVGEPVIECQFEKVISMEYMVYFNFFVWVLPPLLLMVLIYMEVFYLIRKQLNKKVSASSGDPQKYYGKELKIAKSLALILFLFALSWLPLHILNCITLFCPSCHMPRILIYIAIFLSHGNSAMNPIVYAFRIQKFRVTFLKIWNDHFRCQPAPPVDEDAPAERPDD
In short: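 Cell-free binding with membranes from bovine striatum: radioligand displaced by test chemical, read after 1 h by filtration and scintillation. Single-point 25 uM duplicate primary, 50 uM top concentration in follow-up curves, DMSO baseline.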

[2] = system: guinea pig Leukotriene B4 Receptor (LTB4), gene 100379538; assay: NVS_GPCR_gLTB4: NovaScreen (NVS) G Protein-Coupled Receptor Assay for guinea pig Leukotriene B4 Receptor (LTB4) (AID 2283247)
In short: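 Membranes from guinea pig spleen incubated 2 h with radioligand and compound; bound counts measured by filtration and scintillation. Screened first at 25 uM in duplicate, then actives titrated to a 50 uM top concentration relative to DMSO.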

[3] = biological target: human Adenosine A1 Receptor (AdoRA1), ADORA1 (gene 134) (UniProt P30542); assay: NVS_GPCR_hAdoRA1: NovaScreen (NVS) G Protein-Coupled Receptor Assay for human Adenosine A1 Receptor (AdoRA1) (AID 2283254)
human Adenosine A1 Receptor (AdoRA1), ADORA1 (gene 134), sequence (P30542 whole entry, looked up): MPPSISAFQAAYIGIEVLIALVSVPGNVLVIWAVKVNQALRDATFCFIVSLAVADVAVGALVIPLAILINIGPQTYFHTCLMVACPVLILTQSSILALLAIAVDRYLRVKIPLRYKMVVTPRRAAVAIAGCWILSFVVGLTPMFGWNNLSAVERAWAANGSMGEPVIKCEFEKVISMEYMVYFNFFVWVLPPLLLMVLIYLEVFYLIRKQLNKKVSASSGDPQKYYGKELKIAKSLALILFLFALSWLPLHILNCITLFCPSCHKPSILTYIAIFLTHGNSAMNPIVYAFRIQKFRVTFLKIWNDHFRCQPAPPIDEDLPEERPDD
In short: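 Each chemical is first tested twice at 25 uM, actives later in dilution series, against a radioligand bound to human cortex membranes; after 1 h, filter-retained counts are compared with DMSO controls, lower signal indicating displacement.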

[4] = biological target: human Adenosine A2a Receptor (AdoRA2a), ADORA2A (gene 135) (UniProt P29274); assay: NVS_GPCR_hAdoRA2a: NovaScreen (NVS) G Protein-Coupled Receptor Assay for human Adenosine A2a Receptor (AdoRA2a) (AID 2283256)
human Adenosine A2a Receptor (AdoRA2a), ADORA2A (gene 135), sequence (P29274 whole entry, looked up): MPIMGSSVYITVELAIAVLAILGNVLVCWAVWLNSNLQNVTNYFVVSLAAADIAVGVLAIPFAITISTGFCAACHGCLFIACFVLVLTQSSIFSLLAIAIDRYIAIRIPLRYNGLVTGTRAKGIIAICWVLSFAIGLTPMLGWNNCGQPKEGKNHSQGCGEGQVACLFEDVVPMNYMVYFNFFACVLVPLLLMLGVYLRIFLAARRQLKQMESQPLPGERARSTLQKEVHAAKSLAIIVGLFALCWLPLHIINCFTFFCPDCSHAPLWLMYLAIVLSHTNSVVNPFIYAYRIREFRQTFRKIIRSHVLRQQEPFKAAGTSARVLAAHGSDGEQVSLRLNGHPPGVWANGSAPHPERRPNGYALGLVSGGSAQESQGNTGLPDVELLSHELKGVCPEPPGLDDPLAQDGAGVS
In short: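 HEK293-derived receptor preparation, radioligand displacement, 1.5 h, filtration + scintillation read. Loss of bound signal scored vs DMSO. Single-point 25 uM in duplicate first, then concentration-response for actives.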

[5] = biological target: guinea pig Leukotriene D4 Receptor (LTD4), CYSLTR1 (gene 100135514) (UniProt Q2NNR5); assay: NVS_GPCR_gLTD4: NovaScreen (NVS) G Protein-Coupled Receptor Assay for guinea pig Leukotriene D4 Receptor (LTD4) (AID 2283248)
guinea pig Leukotriene D4 Receptor (LTD4), CYSLTR1 (gene 100135514), sequence (Q2NNR5 whole entry, looked up): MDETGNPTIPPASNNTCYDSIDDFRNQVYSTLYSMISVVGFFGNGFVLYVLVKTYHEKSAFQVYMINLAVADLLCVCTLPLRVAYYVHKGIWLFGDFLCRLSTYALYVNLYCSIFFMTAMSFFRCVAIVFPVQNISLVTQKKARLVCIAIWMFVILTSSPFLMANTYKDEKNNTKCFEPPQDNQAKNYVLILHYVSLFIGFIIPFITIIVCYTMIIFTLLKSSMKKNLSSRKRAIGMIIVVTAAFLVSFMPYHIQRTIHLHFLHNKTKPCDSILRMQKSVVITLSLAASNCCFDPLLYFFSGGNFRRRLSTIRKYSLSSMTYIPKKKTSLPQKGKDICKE
In short: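 Guinea pig lung membrane preparation; bound radioligand measured by filter scintillation after 1 h, loss of signal versus DMSO marking displacement. Compounds tested at 25 uM in duplicate, hits retested to max 50 uM.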

[6] = biological target: human Serotonin, 5-Hydroxytryptamine Receptor 5A (5HT5A), HTR5A (gene 3361) (UniProt P47898); assay: NVS_GPCR_h5HT5A: NovaScreen (NVS) G Protein-Coupled Receptor Assay for human Serotonin, 5-Hydroxytryptamine Receptor 5A (5HT5A) (AID 2283251)
human Serotonin, 5-Hydroxytryptamine Receptor 5A (5HT5A), HTR5A (gene 3361), sequence (P47898 whole entry, looked up): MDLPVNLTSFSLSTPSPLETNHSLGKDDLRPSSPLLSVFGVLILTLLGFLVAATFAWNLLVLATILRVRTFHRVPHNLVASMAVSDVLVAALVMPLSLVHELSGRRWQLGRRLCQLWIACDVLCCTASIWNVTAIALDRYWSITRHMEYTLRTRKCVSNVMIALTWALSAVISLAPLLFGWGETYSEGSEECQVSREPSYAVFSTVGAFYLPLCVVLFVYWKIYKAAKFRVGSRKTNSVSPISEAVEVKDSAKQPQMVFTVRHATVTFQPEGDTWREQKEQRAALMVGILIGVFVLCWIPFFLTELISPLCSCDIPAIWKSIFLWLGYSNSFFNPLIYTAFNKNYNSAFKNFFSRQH
In short: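 Membranes from HEK293 cells, radioligand binding read by filtration and scintillation after 1 h. Single-concentration duplicate testing at 25 uM, then concentration-response for actives; positive-direction fitting relative to DMSO.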

[7] = biological target: sheep Cyclooxygenase-1 (Cox1), PTGS1 (gene 443551) (UniProt P05979); assay: NVS_ENZ_oCOX1: NovaScreen (NVS) Enzymatic Assay for sheep Cyclooxygenase-1 (Cox1) (AID 2283239);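 also: actives reduce cyclooxygenase activity so potencies are for inhibitors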
sheep Cyclooxygenase-1 (Cox1), PTGS1 (gene 443551), sequence (P05979 whole entry, looked up): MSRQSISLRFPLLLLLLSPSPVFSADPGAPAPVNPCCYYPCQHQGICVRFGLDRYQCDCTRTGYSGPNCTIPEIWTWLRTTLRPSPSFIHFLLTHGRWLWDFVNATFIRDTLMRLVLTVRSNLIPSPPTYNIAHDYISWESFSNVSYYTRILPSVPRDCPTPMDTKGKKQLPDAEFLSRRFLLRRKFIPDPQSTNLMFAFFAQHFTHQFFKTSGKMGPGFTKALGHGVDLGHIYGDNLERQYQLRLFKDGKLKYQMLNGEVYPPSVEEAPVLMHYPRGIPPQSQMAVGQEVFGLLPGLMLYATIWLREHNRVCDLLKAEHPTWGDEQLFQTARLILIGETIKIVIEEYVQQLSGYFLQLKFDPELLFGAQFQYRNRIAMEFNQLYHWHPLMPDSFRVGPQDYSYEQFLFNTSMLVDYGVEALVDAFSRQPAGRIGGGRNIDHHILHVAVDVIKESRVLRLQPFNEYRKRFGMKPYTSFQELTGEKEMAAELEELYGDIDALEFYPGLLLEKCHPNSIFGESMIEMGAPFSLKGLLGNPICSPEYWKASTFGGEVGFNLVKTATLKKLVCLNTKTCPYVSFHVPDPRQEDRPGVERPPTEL
In short: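 Tested in duplicate at 25 uM, then in concentration series if active, against seminal vesicle extract from sheep. Enzyme activity was measured colorimetrically at 0.66 hour and normalised to DMSO.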

[8] = biological target: human Serotonin, 5-Hydroxytryptamine Receptor 6 (5HT6), HTR6 (gene 3362) (UniProt P50406); assay: NVS_GPCR_h5HT6: NovaScreen (NVS) G Protein-Coupled Receptor Assay for human Serotonin, 5-Hydroxytryptamine Receptor 6 (5HT6) (AID 2283253)
human Serotonin, 5-Hydroxytryptamine Receptor 6 (5HT6), HTR6 (gene 3362), sequence (P50406 whole entry, looked up): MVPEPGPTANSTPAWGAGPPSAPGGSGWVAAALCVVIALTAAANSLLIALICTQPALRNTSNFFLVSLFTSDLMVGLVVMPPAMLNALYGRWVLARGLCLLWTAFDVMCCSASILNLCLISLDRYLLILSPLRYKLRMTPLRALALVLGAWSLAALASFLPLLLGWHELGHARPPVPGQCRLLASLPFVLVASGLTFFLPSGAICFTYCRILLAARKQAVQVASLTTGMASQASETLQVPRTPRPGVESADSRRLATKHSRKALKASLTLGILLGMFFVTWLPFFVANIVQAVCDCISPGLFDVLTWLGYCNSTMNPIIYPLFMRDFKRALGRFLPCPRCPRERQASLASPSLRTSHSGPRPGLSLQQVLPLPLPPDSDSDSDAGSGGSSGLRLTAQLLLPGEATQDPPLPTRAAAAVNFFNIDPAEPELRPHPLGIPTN
In short: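 Filter scintillation counting of radioligand displacement from HEK293-expressed 5HT6, 1 hour post-dose, with loss of signal relative to DMSO. Single 25 uM duplicates first, with concentration series for confirmation.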

[9] = system: bovine Angiotensin II Receptor Type 2 (AT2), gene 407157; assay: NVS_GPCR_bAT2: NovaScreen (NVS) G Protein-Coupled Receptor Assay for bovine Angiotensin II Receptor Type 2 (AT2) (AID 2283240)
In short: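 Radioligand displacement on bovine cerebellar membranes, 1 hour incubation, filter-based scintillation counting; loss of signal vs DMSO. Duplicate single-point screen at 25 uM, then concentration-response to 50 uM maximum.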

[10] = system: guinea pig Muscarinic, Peripheral (Mperiperal) Receptor, Non-selective Binding, gene 100379235; assay: NVS_GPCR_gMPeripheral_NonSelective: NovaScreen (NVS) G Protein-Coupled Receptor Assay for guinea pig Muscarinic, Peripheral (Mperiperal) Receptor, Non-selective Binding (AID 2283250)
In short: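 Screened in duplicate at 25 uM, hits retested in concentration series to 50 uM max, using bladder membrane radioligand displacement from guinea pig. Filtration and scintillation counting 1 h post-dose, fitted relative to DMSO.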

[11] = biological target: guinea pig Opioid, Kappa 1 Receptor (OpiateK), OPRK1 (gene 100135587) (UniProt P41144); assay: NVS_GPCR_gOpiateK: NovaScreen (NVS) G Protein-Coupled Receptor Assay for guinea pig Opioid, Kappa 1 Receptor (OpiateK) (AID 2283252);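 also: active means reduced radioligand binding relative to DMSO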
guinea pig Opioid, Kappa 1 Receptor (OpiateK), OPRK1 (gene 100135587), sequence (P41144 whole entry, looked up): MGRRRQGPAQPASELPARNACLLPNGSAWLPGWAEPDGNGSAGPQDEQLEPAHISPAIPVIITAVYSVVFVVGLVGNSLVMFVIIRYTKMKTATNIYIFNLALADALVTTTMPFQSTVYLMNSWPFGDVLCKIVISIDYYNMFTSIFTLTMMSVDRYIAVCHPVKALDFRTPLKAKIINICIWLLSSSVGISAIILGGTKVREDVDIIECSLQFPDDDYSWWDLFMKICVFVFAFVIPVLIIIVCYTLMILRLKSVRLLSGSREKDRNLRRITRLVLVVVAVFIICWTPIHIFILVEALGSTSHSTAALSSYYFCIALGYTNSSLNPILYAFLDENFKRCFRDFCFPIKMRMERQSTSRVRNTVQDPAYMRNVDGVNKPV
In short: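 Radioligand binding to kappa opioid receptor in guinea pig cerebellar membranes, read by filtration and scintillation at 2 h. Compounds first tested in duplicate at 25 uM, then actives in concentration series; signal loss fitted against DMSO.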

CCCCCCCCCC(=O)O
outcome [1]: inactive | outcome [2]: inactive | outcome [3]: inactive | outcome [4]: inactive

CC(C)(C)c1csc(-c2cc3cc(OCc4ccccc4CC(=O)O)ccc3o2)n1
AC50 [5]: 0.0125 µM (active) | outcome [6]: inactive

Oc1ccc2ccccc2c1
AC50 [7]: 5.35 µM (active) | outcome [3]: inactive

C[C@]12CC[C@@H]3c4ccc(O)cc4CC[C@H]3[C@@H]1CC[C@H]2O
AC50 [8]: 25 µM (active)

CC1(C)NC(=O)N(c2ccc([N+](=O)[O-])c(C(F)(F)F)c2)C1=O
AC50 [1]: 9.79 µM (active)

Cc1occc1C(=O)Nc1ccc(C(=O)N2CCC(F)(F)/C(=C\C(=O)N3CCC(N4CCCCC4)CC3)c3ccccc32)cc1
AC50 [9]: 3.76 µM (active) | AC50 [10]: 5.65 µM (active) | AC50 [11]: 2.49 µM (active) | AC50 [3]: 3.24 µM (active) | AC50 [4]: 2.33 µM (active)

CC(C)(O)c1ccc(CNC(=O)c2cccnc2Oc2ccc3nonc3c2)cc1
AC50 [2]: 0.646 µM (active) | AC50 [11]: 14.3 µM (active) | outcome [4]: inactive

Cc1cc(F)ccc1-c1cc(N2CC[C@@H](O)[C@H]2CO)ncc1N(C)C(=O)C(C)(C)c1cc(C(F)(F)F)cc(C(F)(F)F)c1
outcome [5]: inactive | AC50 [6]: 7.83 µM (active) | AC50 [8]: 11.7 µM (active) | AC50 [3]: 20.4 µM (active) | AC50 [4]: 20.4 µM (active)

CCCCCc1ccc(N)cc1
AC50 [7]: 7.04 µM (active)

O=c1[nH]sc2ccccc12
AC50 [5]: 3.31 µM (active) | AC50 [6]: 14.2 µM (active) | AC50 [11]: 21.5 µM (active) | AC50 [8]: 14.3 µM (active)

O=C(O)Cc1cc(I)c(Oc2ccc(O)c(I)c2)c(I)c1
AC50 [2]: 0.623 µM (active) | outcome [6]: inactive | outcome [3]: inactive

CN(C[C@@H](CC[N+]12CCC(C3CCCCC3)(CC1)CC2)c1ccc(Cl)c(Cl)c1)C(=O)c1cc(C(F)(F)F)cc(C(F)(F)F)c1
AC50 [9]: 36.7 µM (active) | AC50 [2]: 0.166 µM (active) | AC50 [8]: 10.5 µM (active) | AC50 [3]: 16.7 µM (active)

CN1C(=O)N(c2ccccc2Br)Cc2cnc(Nc3ccc4c(c3)OCC(CO)O4)nc21 (stereo unspecified)
outcome [6]: inactive
